# “And” between values parts separate entries of the source, which are not always exact repeats. Equal entries are not always repeated. The source made the active and inactive calls. Cut-off read from the data, not from the text of the source, unless noted: active = parasite load remaining mostly below about 12% (no sharp cut-off); inactive = mostly above about 10%.
# How the values were obtained:
# [1] = yeast 75Q aggregation reduction – 75Q-TubU reporter (AID 1593); conditions: Yeast 75Q polyglutamine aggregation reporter
# [2] = blockers of cytochrome c efflux from mitochondria – biochemical, purified mitochondria (AID 1603); conditions: stronger effect = lower value;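 note: mouse liver mitochondria challenged with calcium chloride; signal normalized to the plate average as 100%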
# [3] = polyglutamine aggregate formation blockers (AID 1604); conditions: polyglutamine-induced protein aggregation inhibition assay; stronger effect = higher value; tested at 2.5 µM
# [4] = P. berghei load reduction in hepatocytes – cell-based, HepG2, luciferase luminescence, HepG2 viability, primary screen (AID 624349);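 note: 100% = mean of DMSO negative control wells on the same plate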; conditions: P. berghei liver stage in HepG2, luciferase luminescence, concentration not given here; parasite load remaining: stronger effect = lower value; viability: measured here: HepG2 viability without parasites
# [5] = Wnt pathway potentiators raising nuclear beta-catenin – imaging, WNT3A-conditioned medium, mouse C2C12, NPC library, primary screen (AID 1117326; in the data active = nuclear beta-catenin stimulation mostly above about 4.2%, no sharp cut-off; inactive = mostly below about 10%); conditions: stronger effect = higher value
# [6] = stimulators of insulin release from INS-1E, primary screen, cell-based, 5 mM glucose, NPC library (AID 1117329;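 active = compound raises insulin release from rat beta cells at 5 mM glucose, no numeric limit stated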); conditions: rat INS-1E insulin secretion, at 10 µM, stronger effect = higher value
# [7] = growth inhibition of GSK3B-pretreated HCT116 cells – cell-based, CellTiter-Glo, 0.2 to 20 µM (AID 1117336;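 active = compounds lowering colon cancer cell viability after pretreatment blocking the GSK3B kinase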); conditions: HCT116 viability after GSK3B inhibitor, at 20 µM, stronger effect = higher value
# [8] = inhibition of endothelial tube formation, primary screen, imaging, VEGF stimulated, CD31 staining, tube area, NPC library (AID 1117340;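 active = compound that reduces growth-factor-driven endothelial tube area in a mixed cell culture, no cutoff stated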); conditions: VEGF-stimulated ADSC/ECFC co-culture, at 10 µM, stronger effect = higher value
# [9] = GLP1 release stimulators, primary, NCI-H716, NPC library (AID 1117341;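 active = compound raises GLP1 secretion from the human gut endocrine cells, with no numeric limit stated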); conditions: NCI-H716 cells, at 10 µM, stronger effect = higher value
# [10] = HCT116 colon cancer cell growth inhibition, primary screen, CellTiter-Glo luminescence, NPC library (AID 1117342;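 active = compounds that lower survival of HCT116 colon cancer cells in the luminescence readout, no numeric limit stated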); conditions: at 20 µM (top of the series)
# [11] = reduced SW480 viability measured with CellTiter-Glo, NPC library, primary (AID 1117343;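 active = compounds that lower viability of the colon cancer cells in the luminescence readout, with no numeric limit stated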); conditions: CellTiter-Glo luminescence; at 20 µM (top of the series)
# [12] = NPC library primary testing for decreased DLD-1 cell viability via CellTiter-Glo (AID 1117346;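 active = compounds that lower survival of DLD-1 colon cancer cells in the luminescence readout, no cutoff given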); conditions: DLD-1 viability, CellTiter-Glo luminescence; at 20 µM (top of the series)
# [13] = target: 6-phosphogluconate dehydrogenase, decarboxylating (Homo sapiens) (UniProt P52209); assay: inhibition of human phosphogluconate dehydrogenase – biochemical, recombinant enzyme, NADPH absorbance, primary screen (AID 1159550;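 active = at least 20% inhibition of 6-phosphogluconate dehydrogenase activity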); conditions: recombinant 6PGD, NADPH absorbance 341 nm; at 10 µM; stronger effect = higher value
# Sequence of 6-phosphogluconate dehydrogenase, decarboxylating (Homo sapiens) (P52209 whole entry, looked up): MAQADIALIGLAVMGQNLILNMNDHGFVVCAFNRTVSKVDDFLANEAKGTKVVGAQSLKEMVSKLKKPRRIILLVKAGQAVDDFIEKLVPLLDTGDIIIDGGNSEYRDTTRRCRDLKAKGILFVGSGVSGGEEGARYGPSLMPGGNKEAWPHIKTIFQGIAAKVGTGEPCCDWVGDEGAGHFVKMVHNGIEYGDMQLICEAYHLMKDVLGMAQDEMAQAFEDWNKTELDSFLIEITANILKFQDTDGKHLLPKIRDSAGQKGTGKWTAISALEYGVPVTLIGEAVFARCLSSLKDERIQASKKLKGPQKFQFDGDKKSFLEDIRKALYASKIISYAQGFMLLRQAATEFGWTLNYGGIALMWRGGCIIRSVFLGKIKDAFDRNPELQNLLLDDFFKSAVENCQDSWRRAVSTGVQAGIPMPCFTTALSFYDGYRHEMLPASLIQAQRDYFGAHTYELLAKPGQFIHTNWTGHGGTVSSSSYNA
# [14] = EMT-state selective cytotoxicity in co-culture – imaging, PC-3E GFP, TEM4-18 mCherry, primary screen (AID 1345086;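 active = compounds killing one labelled cell type while sparing the other, by normalised counts and ratio limits, not self-fluorescent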;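 for all read-outs here: cells exposed to compound for 72 h before imaging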;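 for red/green cell ratio (normalised): normalised mesenchymal count divided by normalised epithelial count so high means epithelial killing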); conditions: PC-3E GFP / TEM4-18 mCherry co-culture, imaging cell counts, at 1 µM; for red/green cell ratio (normalised): actives lie on both sides
# [15] = test system: Aerobactin synthetase IucA (Klebsiella pneumoniae hvKP1); assay: IucA enzyme inhibition, primary screen, biochemical, Spectrum library (AID 1346200; call rule not given here;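 note: 100% = wells without compound and 0% = wells lacking enzyme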); conditions: malachite green pyrophosphate, A620, at 8 µM, stronger effect = lower value
# [16] = viability loss with induced miR-34 in A549 – imaging, A549 dox-inducible miR-34, nuclei and caspase counts, primary screen (AID 1347080;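 active = compounds whose cell count with miR-34 switched on is under 0.7 times the count with it off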); conditions: A549 miR-34 inducible, Hoechst nuclei count, 48 h
# [17] = target: NAD(+) hydrolase SARM1 (Homo sapiens) (UniProt Q6SZW1); assay: blocking NAD cleavage by SARM1 SAM-TIR – cell lysate, NAD-Glo luminescence (AID 1508614;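 active = compound whose remaining NAD level is above about 45 nM, limit read from the data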;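 note: higher remaining NAD means stronger inhibition of SARM1 NADase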); conditions: SAM-TIR HEK293T lysate NADase, at 1 µM, stronger effect = higher value
# Sequence of NAD(+) hydrolase SARM1 (Homo sapiens) (Q6SZW1 whole entry, looked up, the tested form may be a part): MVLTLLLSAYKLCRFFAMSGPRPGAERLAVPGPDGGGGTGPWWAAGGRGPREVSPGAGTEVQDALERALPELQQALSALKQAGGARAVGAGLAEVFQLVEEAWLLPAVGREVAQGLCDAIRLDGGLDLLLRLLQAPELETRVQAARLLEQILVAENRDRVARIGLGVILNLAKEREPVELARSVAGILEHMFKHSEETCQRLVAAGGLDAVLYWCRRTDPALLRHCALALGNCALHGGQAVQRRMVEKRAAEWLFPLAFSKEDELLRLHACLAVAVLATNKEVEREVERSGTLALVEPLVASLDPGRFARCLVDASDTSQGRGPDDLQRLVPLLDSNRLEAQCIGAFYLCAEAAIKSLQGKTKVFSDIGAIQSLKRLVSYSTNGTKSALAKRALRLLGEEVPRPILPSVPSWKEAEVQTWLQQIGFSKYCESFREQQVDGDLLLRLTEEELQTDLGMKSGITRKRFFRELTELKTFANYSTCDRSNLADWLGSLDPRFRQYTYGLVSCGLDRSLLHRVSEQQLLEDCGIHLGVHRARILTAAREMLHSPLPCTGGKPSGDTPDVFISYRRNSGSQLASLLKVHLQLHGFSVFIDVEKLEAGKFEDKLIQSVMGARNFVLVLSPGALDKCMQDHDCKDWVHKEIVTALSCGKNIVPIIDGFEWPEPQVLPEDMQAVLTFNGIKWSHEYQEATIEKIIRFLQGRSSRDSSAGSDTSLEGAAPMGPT
# [18] = target: Mitogen-activated protein kinase 7 (Homo sapiens) (UniProt Q13164); assay: Gal4-ERK5 driven luciferase induction – cell-based, HTS, primary screen (AID 1508626;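 active = luciferase signal above three times the same-plate solvent-only control wells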;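 note: luciferase driven by Gal4-ERK5 fusion binding five Gal4 sites before minimal TATA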); conditions: HeLa Gal4-ERK5 transactivation, 18 h, at 5 µM, stronger effect = higher value
# Sequence of Mitogen-activated protein kinase 7 (Homo sapiens) (Q13164 whole entry, looked up, the tested form may be a part): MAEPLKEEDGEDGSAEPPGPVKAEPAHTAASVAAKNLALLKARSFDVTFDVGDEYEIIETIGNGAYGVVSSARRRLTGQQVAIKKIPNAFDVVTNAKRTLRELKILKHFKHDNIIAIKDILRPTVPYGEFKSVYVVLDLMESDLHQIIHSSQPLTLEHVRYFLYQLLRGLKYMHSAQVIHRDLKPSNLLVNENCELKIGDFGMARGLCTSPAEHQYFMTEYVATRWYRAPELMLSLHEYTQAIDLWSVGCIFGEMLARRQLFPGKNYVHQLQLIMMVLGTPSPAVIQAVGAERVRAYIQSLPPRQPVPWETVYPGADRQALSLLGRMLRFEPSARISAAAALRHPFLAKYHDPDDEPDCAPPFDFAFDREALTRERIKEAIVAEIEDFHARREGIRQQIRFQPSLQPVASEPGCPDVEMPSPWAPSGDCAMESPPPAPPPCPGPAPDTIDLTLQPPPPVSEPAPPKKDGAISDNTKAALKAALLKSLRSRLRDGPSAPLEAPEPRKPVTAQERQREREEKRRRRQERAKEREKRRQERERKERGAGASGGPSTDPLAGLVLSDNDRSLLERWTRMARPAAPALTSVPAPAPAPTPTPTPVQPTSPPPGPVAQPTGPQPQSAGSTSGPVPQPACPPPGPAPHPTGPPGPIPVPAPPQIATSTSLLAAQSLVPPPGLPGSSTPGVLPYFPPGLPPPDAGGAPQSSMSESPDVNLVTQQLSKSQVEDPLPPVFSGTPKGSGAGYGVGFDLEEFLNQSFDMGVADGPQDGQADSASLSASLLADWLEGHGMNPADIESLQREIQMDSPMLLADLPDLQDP
# [19] = MELAS cybrid and Rieske KO viability enhancers – cell-based, MELAS cybrids, Rieske KO mouse fibroblasts, CellTiter-Glo, primary screen (AID 1508586;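 active = mean z-score across replicates of 1.96 or higher in either the MELAS or the Rieske mutant cell line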;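 note: z relative to plate mean and SD of compound and empty wells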); conditions: low glucose
# [20] = galactose survival enhancers in mitochondrial complex I cybrids – cell-based, galactose medium, ATP luminescence, primary screen (AID 1645843;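 active = z-score of at least 1.8 in each of two replicates, scored against plate mean and spread of sample wells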;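 note: positive z means more ATP and so rescue of galactose-driven cybrid death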); conditions: complex I mutant cybrid cells, 72 h, stronger effect = higher value
# [21] = measured here: epithelial PC-3E GFP cell survival
# [22] = measured here: mesenchymal TEM4-18 mCherry cell survival
# [23] = measured here: relative caspase fold change +Dox/-Dox
# [24] = measured here: total cells with miR-34 induction, stronger effect = lower value
# [25] = measured here: total cells without miR-34 induction
# [26] = MELAS cybrid survival, CellTiter-Glo 48 h, stronger effect = higher value
# [27] = Rieske KO mouse fibroblast survival, CellTiter-Glo 72 h
structure (smiles),measurement,setting,value
Oc1ccc(Cl)cc1,score,[1],0.2
same,cytochrome c release ratio,[2],0.97
same,inhibition of aggregation,[3],31.7%
same,parasite load remaining,[4],99.5% (inactive) and 63.2% (inactive)
same,viability,[4],70.5% and 93.7%
same,nuclear beta-catenin stimulation,[5]; at 10 µM,0.8% (inactive)
same,nuclear beta-catenin stimulation,"[5]; stimulation, at 2 µM",0.5%
same,insulin secretion stimulation,[6],-0.7% (inactive)
same,viability decrease,[7],21.3% (inactive)
same,tube area decrease,[8],12.2% (inactive)
same,GLP1 secretion stimulation,[9],0.3% (inactive)
same,inhibition of viability,[10],17.9% (inactive)
same,viability decrease (inhibition),[11],34.5% (inactive)
same,viability decrease (inhibition),[12],6.1% (inactive)
same,inhibition,[13],15% (inactive)
same,red/green cell ratio (normalised),[14],0.99 (inactive)
same,normalised cell number,[14]; [21],1.1
same,normalised cell number,[14]; [22],1.09
same,activity remaining,[15],115% (inactive)
same,fold change,[16]; stronger effect = lower value,0.923 (inactive)
same,fold change,[16]; [23],1.34
same,cell count,[16]; [24],11600
same,cell count,[16]; [25],12500
same,remaining NAD,[17],10 nM (inactive)
same,luciferase signal,[18],52 AU (inactive)
CC(C)=CC1C(C(=O)OCc2cccc(Oc3ccccc3)c2)C1(C)C (stereo unspecified),parasite load remaining,[4],123% (inactive)
same,viability,[4],88.5%
same,nuclear beta-catenin stimulation,[5]; at 10 µM,1.3% (inactive)
same,nuclear beta-catenin stimulation,"[5]; stimulation, at 2 µM",2.5%
same,insulin secretion stimulation,[6],2.9% (inactive)
same,viability decrease,[7],-21.3% (inactive)
same,tube area decrease,[8],-14.2% (inactive)
same,GLP1 secretion stimulation,[9],1.7% (inactive)
same,inhibition of viability,[10],15.9% (inactive)
same,viability decrease (inhibition),[11],16.2% (inactive)
same,viability decrease (inhibition),[12],31.4% (inactive)
same,inhibition,[13],-5.61% (inactive)
same,red/green cell ratio (normalised),[14],0.95 (inactive)
same,normalised cell number,[14]; [21],1.25
same,normalised cell number,[14]; [22],1.19
same,activity remaining,[15],99.1% (inactive)
same,remaining NAD,[17],10 nM (inactive)
CCCCCCCCC(=O)NCc1ccc(O)c(OC)c1,nuclear beta-catenin stimulation,[5]; at 10 µM,2.1% (inactive)
same,nuclear beta-catenin stimulation,"[5]; stimulation, at 2 µM",1.1%
same,insulin secretion stimulation,[6],-0.6% (inactive)
same,viability decrease,[7],4.5% (inactive)
same,tube area decrease,[8],21.4% (inactive)
same,GLP1 secretion stimulation,[9],4% (inactive)
same,inhibition of viability,[10],1.8% (inactive)
same,viability decrease (inhibition),[11],49.7% (inactive)
same,viability decrease (inhibition),[12],11.7% (inactive)
same,inhibition,[13],-12.3% (inactive)
same,activity remaining,[15],92.7% (inactive)
same,remaining NAD,[17],10 nM (inactive)
same,luciferase signal,[18],52 AU (inactive)
CC(=O)[O][Hg][c]1ccccc1,score,[1],-0.45
same,cytochrome c release ratio,[2],1.06
same,inhibition of aggregation,[3],-25.5%
same,parasite load remaining,[4],3.54% (inactive) and -0.265% (inactive)
same,viability,[4],23.1% and 0.225%
same,nuclear beta-catenin stimulation,[5]; at 10 µM,14.5% (inactive)
same,nuclear beta-catenin stimulation,"[5]; stimulation, at 2 µM",13.2%
same,insulin secretion stimulation,[6],15.9% (inactive)
same,viability decrease,[7],103% (active)
same,tube area decrease,[8],110% (active)
same,GLP1 secretion stimulation,[9],49.8% (active)
same,inhibition of viability,[10],103% (active)
same,viability decrease (inhibition),[11],144% (active)
same,viability decrease (inhibition),[12],105% (active)
same,inhibition,[13],-9.01% (inactive)
same,activity remaining,[15],-6.18% (active)
same,fold change,[16]; stronger effect = lower value,0.775 (inactive)
same,fold change,[16]; [23],1.65
same,cell count,[16]; [24],334
same,cell count,[16]; [25],432
same,remaining NAD,[17],63 nM (active)
same,luciferase signal,[18],32 AU (inactive)
C[C@@H]1O[C@@H](O[C@H]2C[C@@H](O)[C@]3(CO)[C@H]4[C@H](O)C[C@]5(C)[C@@H](C6=CC(=O)OC6)CC[C@]5(O)[C@@H]4CC[C@]3(O)C2)[C@H](O)[C@H](O)[C@H]1O,parasite load remaining,[4],-1.77% (inactive) and 5.6% (inactive) and -0.23% (inactive)
same,viability,[4],38.8% and 25.7% and 34%
same,nuclear beta-catenin stimulation,[5]; at 10 µM,0% (inactive)
same,nuclear beta-catenin stimulation,"[5]; stimulation, at 2 µM",-1.2%
same,insulin secretion stimulation,[6],5.8% (inactive)
same,viability decrease,[7],84.8% (active)
same,tube area decrease,[8],112% (active)
same,GLP1 secretion stimulation,[9],9.2% (inactive)
same,inhibition of viability,[10],56.6% (active)
same,viability decrease (inhibition),[11],61% (active)
same,viability decrease (inhibition),[12],77.4% (active)
same,inhibition,[13],-10.9% (inactive)
same,fold change,[16]; stronger effect = lower value,0.999 (inactive) and 0.916 (inactive) and 0.73 (inactive)
same,fold change,[16]; [23],0.275 and 1.45 and 1.97
same,cell count,[16]; [24],345 and 529 and 320
same,cell count,[16]; [25],346 and 578 and 438
same,z-score,[19]; [26],2.21 (active)
same,z-score,[19]; [27],-0.329
same,remaining NAD,[17],10 nM (inactive)
same,luciferase signal,[18],16 AU (inactive)
same,z-score,[20],-1.23 (inactive) and -2.25 (inactive)
COc1ccccc1N1CCNCC1,nuclear beta-catenin stimulation,[5]; at 10 µM,0.2% (inactive)
same,nuclear beta-catenin stimulation,"[5]; stimulation, at 2 µM",-0.4%
same,insulin secretion stimulation,[6],-0.2% (inactive)
same,viability decrease,[7],-7.7% (inactive)
same,tube area decrease,[8],7.7% (inactive)
same,GLP1 secretion stimulation,[9],-2.3% (inactive)
same,inhibition of viability,[10],-22.5% (inactive)
same,viability decrease (inhibition),[11],106% (active)
same,viability decrease (inhibition),[12],-1.65% (inactive)
same,inhibition,[13],-1.05% (inactive)
same,red/green cell ratio (normalised),[14],0.87 (inactive)
same,normalised cell number,[14]; [21],1.09
same,normalised cell number,[14]; [22],0.94
same,activity remaining,[15],95.5% (inactive)
same,fold change,[16]; stronger effect = lower value,0.98 (inactive)
same,fold change,[16]; [23],1.58
same,cell count,[16]; [24],9780
same,cell count,[16]; [25],9980
same,z-score,[20],1.06 (inactive)
CNC(C)(C)Cc1ccccc1,score,[1],1.71
same,cytochrome c release ratio,[2],1.14
same,inhibition of aggregation,[3],68.2%
same,parasite load remaining,[4],104% (inactive) and 157% (inactive) and 55.8% (inactive)
same,viability,[4],104% and 88.4% and 81%
same,nuclear beta-catenin stimulation,[5]; at 10 µM,-2.4% (inactive)
same,nuclear beta-catenin stimulation,"[5]; stimulation, at 2 µM",0.7%
same,insulin secretion stimulation,[6],2.7% (inactive)
same,viability decrease,[7],-16.7% (inactive)
same,tube area decrease,[8],-0.3% (inactive)
same,GLP1 secretion stimulation,[9],1.1% (inactive)
same,inhibition of viability,[10],0.43% (inactive)
same,viability decrease (inhibition),[11],15.4% (inactive)
same,viability decrease (inhibition),[12],-5.3% (inactive)
same,inhibition,[13],-16.6% (inactive)
same,red/green cell ratio (normalised),[14],1.08 (inactive)
same,normalised cell number,[14]; [21],0.92
same,normalised cell number,[14]; [22],1
same,activity remaining,[15],99.6% (inactive)
same,fold change,[16]; stronger effect = lower value,0.876 (inactive) and 0.893 (inactive)
same,fold change,[16]; [23],1.32 and 3.57
same,cell count,[16]; [24],7450 and 10900
same,cell count,[16]; [25],8510 and 12200
same,z-score,[19]; [26],-0.189 (inactive)
same,z-score,[19]; [27],-0.596
same,remaining NAD,[17],10 nM (inactive)
same,luciferase signal,[18],56 AU (inactive)
Clc1ccc(C(OCCN2CCCCC2)c2ccccc2)cc1 (stereo unspecified),score,[1],1.14
same,cytochrome c release ratio,[2],1.33
same,inhibition of aggregation,[3],66.7%
same,parasite load remaining,[4],32.6% (inactive) and 77.7% (inactive)
same,viability,[4],91.9% and 79.6%
same,nuclear beta-catenin stimulation,[5]; at 10 µM,3.4% (inactive)
same,nuclear beta-catenin stimulation,"[5]; stimulation, at 2 µM",2.6%
same,insulin secretion stimulation,[6],11.4% (inactive)
same,viability decrease,[7],-162% (inactive)
same,tube area decrease,[8],4.5% (inactive)
same,GLP1 secretion stimulation,[9],7.9% (inactive)
same,inhibition of viability,[10],25.5% (inactive)
same,viability decrease (inhibition),[11],72.3% (active)
same,viability decrease (inhibition),[12],26.4% (inactive)
same,inhibition,[13],14.2% (inactive)
same,red/green cell ratio (normalised),[14],0.83 (inactive)
same,normalised cell number,[14]; [21],1.02
same,normalised cell number,[14]; [22],0.85
same,activity remaining,[15],103% (inactive)
same,fold change,[16]; stronger effect = lower value,0.822 (inactive)
same,fold change,[16]; [23],1.27
same,cell count,[16]; [24],7820
same,cell count,[16]; [25],9510
same,z-score,[19]; [26],-1.82 (inactive)
same,z-score,[19]; [27],-0.41
same,remaining NAD,[17],10 nM (inactive)
same,luciferase signal,[18],180 AU (active)

# — PubChem BioAssay
